Assay outcomes from PubChem BioAssay.
ClpP mod – qHTS Assay for Activators of ClpP | ATP-dependent Clp protease proteolytic subunit (Bacillus subtilis (strain 168)), P80244 | purified B. subtilis ClpP, FRET peptide cleavage, 20 min | Potency, µM (series often up to 57.5 µM), for the others: top-dose activity change, negative = active | 1.9% of 340,000 active | AID 651965, 2013; active means well fitted falling curve with a large enough effect; inconclusive means small, poorly fitted or top-dose-only effect; inactive means no such curve, though single readings can be large or run the other way; further: potency means the concentration at half of the fitted maximal effect; the source files actives as falling curves though it sought activators and does not explain the sign; nearly all actives have a fitted effect of over 65% in size
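Buffer: 100 mM Tris/HCl pH8, 100 mM KCl, 0.05% low protease BSA, 2.5% glycerol, 0.01% Tween-20. ClpP 10 microg/mL final; 20 min RT; delta FRET normalized to ADEP and DMSO controls.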
D3 ag – qHTS of D3 Dopamine Receptor Agonist: qHTS | max activation, % | 0.58% of 410,000 active | D3R DiscoveRx beta-arrestin cells, luminescence, 90 min | D(3) dopamine receptor (Homo sapiens), P35462; in the data active means max activation above about 30%; further: 0% is about no effect
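Agonist-mode cell screen: cells plated at 1500/well and incubated overnight at 37 °C, then exposed to library compounds for 90 min at 37 °C. Detection reagent was added for 30–60 min at room temperature, and luminescence was read.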
DT40 TDP1 no CPT – qHTS for Inhibitors of human tyrosyl-DNA phosphodiesterase 1 (TDP1): qHTS in cells in absence of CPT | DT40 Tdp1-/- hTDP1 cells, no CPT, ATP luminescence, 48 h | Potency, µM (series often up to 46.2 µM), for inactives: at the highest dose activity change, negative = growth inhibition, actives largely listed as inhibitors | 15% of 420,000 active; further: potency means the concentration at half of the fitted maximal effect; on the % scale 0 is the no-effect control and ±100 the full control effect; nearly all actives have a fitted effect of over 55% in size
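Compound effects on proliferation are scored in DT40 Tdp1-/-;hTDP1 cells in the absence of CPT. ATP levels (CellTiter-Glo luminescence) are recorded after a ≥48 hr, 37 °C incubation.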
DT40 TDP1 CPT – qHTS for Inhibitors of human tyrosyl-DNA phosphodiesterase 1 (TDP1): qHTS in cells in presence of CPT; chicken DT40 Tdp1-/-;hTDP1 cells + 20 nM CPT, ATP luminescence, 48 h; AID 686979, 2013; 12% of 420,000 active; Potency, µM (top dose mostly 46.2 µM), without a hit: at the highest dose activity change, negative = growth inhibition, usual class: inhibitors; further: potency means the concentration at half of the fitted maximal effect; on the % scale 0 is the no-effect control and ±100 the full control effect; nearly all actives have a fitted effect of over 55% in size
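Cell growth measured by CellTiter-Glo luminescence after a minimum 48 h, 37 C compound exposure with 20 nM CPT in Tdp1-knockout DT40 cells stably expressing hTDP1, seeded 400/well; qHTS titration format.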
IL1B secr inh – qHTS for Inhibitors of Inflammasome Signaling: IL-1-beta AlphaLISA Primary Screen | activity change, % at 57.5 µM | 4.7% of 360,000 active | THP-1 LPS/ATP IL-1B secretion, AlphaLISA, 16 h; hits give low values | AID 743279, 2014; in the data active means activity change below about -50%; inconclusive means mostly about -30% to -49%; further: on the % scale 0 is the no-effect control and ±100 the full control effect
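Secreted IL-1B measured by AlphaLISA bead assay after 16 h compound exposure of THP-1 cells; compounds (final up to 57.5 uM) added 1 h before LPS (250 ng/mL) and ATP (1.25 mM) stimulation; lower signal means less secretion.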
DRD3 antagonist – qHTS of D3 Dopamine Receptor Antagonist: qHTS | D(3) dopamine receptor (Homo sapiens), P35462 | D3R cells, DiscoveRx beta-arrestin luminescence, antagonist mode; hits give low values | max response, negative = inhibition, % | 2.5% of 360,000 active | AID 652054, 2013; in the data active means max response below about -50%; inconclusive means no clear call, values can overlap the other calls; further: on the % scale 0 is the no-effect control and ±100 the full control effect
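Cells plated overnight at 1500 cells/well, then exposed to library compounds with dopamine controls for 90 minutes at 37 degrees C. DiscoveRx reagent added for 30–60 minutes at room temperature; luminescence read, quantitative HTS format.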
The depositor's hits bear a star; i = inactive; ? = inconclusive; . = not tested or not shown; [ ] = dose if it differs, or a comment. In the library only some 21% were active in any assay of this set; here they are far more common. Unless noted, the call rests on the fitted dose curve; in most records, active means well fitted inhibition curve with a large enough effect; inconclusive means small, poorly fitted or top-dose-only effect; inactive means flat fitted curve, though single readings scatter.

SMILES	ClpP mod	D3 ag	DT40 TDP1 no CPT	DT40 TDP1 CPT	IL1B secr inh	DRD3 antagonist
CC(C)C[C@@H](CO)N1CCN(CCc2ccccc2)CCC1=O	1%	1	-5%	?	20	?
O=C1c2ccccc2C(=O)c2c([N+](=O)[O-])ccc(O)c21	.	10	21µM*	-16%	-28	0
COc1cc(CN2CCN(c3ccccc3F)CC2)c([N+](=O)[O-])cc1OC	-6%	0	-23%	?	0	-12
Cc1ccccc1NC(=O)c1cnc2sc(N3CCCC3)nn2c1=O	0%	5	-1%	14%	.	.
CN(Cc1ccccc1)CC(O)COc1ccc(CNCc2cccnc2)cc1 (configuration not stated)	-3%	-5	?	23µM*	-14	?
OCc1cnc(SCc2cccc(F)c2)n1Cc1ccc(F)cc1	-9%	-16	?	21µM*	.	.
COc1ccc(C)cc1NC(=O)CSCc1cc(=O)n2c(C)csc2n1	-3%	2	-11%	4%	12	18
Cc1cccc(CNC(=O)CCCn2c(=O)c3cccn3c3ccc(F)cc32)c1	1%	-7	23µM*	?	.	.
COc1cccc(NC(=O)Nc2cccn(Cc3ccccc3)c2=O)c1	?	3	?	?	?	5
Nc1nccs1	0%[115 µM]	7	-19%	-2%	.	.
Cc1cccc(NC(=O)CSc2ccc3nnc(-c4cccnc4)n3n2)c1	1%	-1	-27%	-17%	i	-25
CCN1C(=O)[C@H]2[C@@H](c3ccc(-c4cccc(Cl)c4)cc3)N[C@@](Cc3ccccc3)(C(=O)OC)[C@H]2C1=O	-14%	17	?	?	?	-8
NC(=S)n1[nH]c(-c2ccc([N+](=O)[O-])cc2)c(N=Nc2cccc(Cl)c2)c1=O	.	-2	6.5µM*	8.2µM*	?	?
CCOc1cc(C(=O)Nc2ccc(-c3cn4cccnc4n3)cc2)cc(OCC)c1OCC	16µM*	2	9.2µM*	12µM*	.	.
CN1CCN(c2nc(-c3cc4ccccc4o3)cs2)CC1	0%	-8	11%	-4%	21	2
COc1ccc(C(CNC(=O)c2cccc(S(=O)(=O)N(C)c3ccccc3)c2)N2CCCC2)cc1 (configuration not stated)	-2%	-25	4.1µM*	?	-29	-66*
COC(=O)[C@@H]1[C@H]2C[C@H]3c4[nH]c5ccccc5c4CCN3C[C@@H]2CC[C@@H]1O	?	-80	?	-9%	-19	-78*
CCOc1ccccc1-n1c(SCC(=O)NC2CCCC2)nnc1-c1ccoc1C	0%	0	14µM*	?	-10	-12
COc1cc(Cn2c3ccc(NC(=O)CC(C)(C)C)cc3c(=O)n2C)ccc1F	5%	9	?	?	-18	32
COC(=O)c1cc(NC(=O)CSC2=NCCS2)cc(C(=O)OC)c1	25µM*	2	0%	-1%	-4	-8
COc1ccc(NC(=O)COC(=O)c2cc3c(s2)CCC3)cc1	-9%	-2	?	16µM*	14	-2
C[C@H]1CN([C@@H](C)CO)S(=O)(=O)c2ccc(-c3ccccc3)cc2O[C@H]1CN(C)C(=O)C1CCC1	-9%	8	15µM*	?	19	-8
COc1ccc(SC[C@H](Cc2ccccc2)N2CC[C@@H](O)CCC2=O)cc1	0%	11	?	?	14	20
COc1cccc(NC(=S)/C(=C(\[O-])c2ccc([N+](=O)[O-])cc2)[n+]2ccccc2)c1	-1%	-11	?	?	31	1
COc1ccc(NC(=O)c2cccc3ccccc23)cc1	.	-13	21µM*	18µM*	-7	-25
SMILES	ClpP mod	D3 ag	DT40 TDP1 no CPT	DT40 TDP1 CPT	IL1B secr inh	DRD3 antagonist
Cc1cccc(Cl)c1NC(=S)NCCc1ccccn1	.	6	-4%	0%	-3	-10
COc1cccc(C(=O)C2CCCN(C(=O)c3cccc(C#CC(C)(C)O)c3)C2)c1 (configuration not stated)	0%	2	?	?	-15	-15
NS(=O)(=O)c1ccc(NC(=O)C(=O)NCCC(=O)O)cc1	.	-8	-1%	3%	24	-24
COc1ccc(CN2C(=O)c3cccc4cccc(c34)C2=O)cc1	.	15	-4%	-19%	22	30
CCc1noc(C)c1C(=O)Nc1cc(Cl)ccc1N1CCCC1	3%	0	18µM*	?	7	5
CCCCCc1c(-c2ccc(Cl)cc2)ncn1CCc1ccccc1OC	?	-1	7.3µM*	8.2µM*	-63*	?
Cc1cc(-c2nn(-c3ccccc3F)cc2CNCCc2cnccn2)c(C)s1	0%	-15	-28%	?	-62*	-28
COc1cc2sc3cc(NCCCN4CCOCC4)ccc3c(=O)c2cc1OC	4%	-5	?	?	-75*	-4
CC(C)c1nc2ccc(C(=O)Nc3ccccc3F)cc2o1	0%	-12	5.8µM*	7.3µM*	.	.
CCCc1cc(C(=O)Nc2nccs2)cs1	-2%	-6	-7%	?	0	-51*
CC1CCN(S(=O)(=O)c2cc(C(=O)Nc3ccc(Br)cc3F)n(C)c2)CC1	12%	-4	?	?	.	.
C[C@H]1C(=O)N(c2ccccc2)[C@@H]1c1ccccc1	3%	-2	-20%	-6%	-6	23
COc1cccc(NC(=O)c2cncs2)c1	-1%	1	4%	-7%	-6	10
COc1ccc2nc(C)cc(SCC(=O)N/N=C/c3ccc(O)cc3O)c2c1	-1%	3	?	?	?	38
Cc1ccc(C(=O)N2CCN(c3cccc(Cl)c3)CC2)cc1C	0%	10	26µM*	?	16	30
